Reference: PubChem BioAssay (NCATS)
Records with an inconclusive call do not appear. A call without a number means that no potency is given here. The source made the active and inactive calls. Calls follow the shape of the dose curve; as a rule, active = well fitted curve in the direction sought with a large enough effect; inconclusive = small, poorly fitted or top-dose-only effect, or another doubt; inactive = no such curve, though single readings can be large; an effect the other way counts as inactive or inconclusive.

Target: Rap guanine nucleotide exchange factor 4 (Homo sapiens) (UniProt Q8WZA2)
Sequence (Q8WZA2 whole entry, looked up): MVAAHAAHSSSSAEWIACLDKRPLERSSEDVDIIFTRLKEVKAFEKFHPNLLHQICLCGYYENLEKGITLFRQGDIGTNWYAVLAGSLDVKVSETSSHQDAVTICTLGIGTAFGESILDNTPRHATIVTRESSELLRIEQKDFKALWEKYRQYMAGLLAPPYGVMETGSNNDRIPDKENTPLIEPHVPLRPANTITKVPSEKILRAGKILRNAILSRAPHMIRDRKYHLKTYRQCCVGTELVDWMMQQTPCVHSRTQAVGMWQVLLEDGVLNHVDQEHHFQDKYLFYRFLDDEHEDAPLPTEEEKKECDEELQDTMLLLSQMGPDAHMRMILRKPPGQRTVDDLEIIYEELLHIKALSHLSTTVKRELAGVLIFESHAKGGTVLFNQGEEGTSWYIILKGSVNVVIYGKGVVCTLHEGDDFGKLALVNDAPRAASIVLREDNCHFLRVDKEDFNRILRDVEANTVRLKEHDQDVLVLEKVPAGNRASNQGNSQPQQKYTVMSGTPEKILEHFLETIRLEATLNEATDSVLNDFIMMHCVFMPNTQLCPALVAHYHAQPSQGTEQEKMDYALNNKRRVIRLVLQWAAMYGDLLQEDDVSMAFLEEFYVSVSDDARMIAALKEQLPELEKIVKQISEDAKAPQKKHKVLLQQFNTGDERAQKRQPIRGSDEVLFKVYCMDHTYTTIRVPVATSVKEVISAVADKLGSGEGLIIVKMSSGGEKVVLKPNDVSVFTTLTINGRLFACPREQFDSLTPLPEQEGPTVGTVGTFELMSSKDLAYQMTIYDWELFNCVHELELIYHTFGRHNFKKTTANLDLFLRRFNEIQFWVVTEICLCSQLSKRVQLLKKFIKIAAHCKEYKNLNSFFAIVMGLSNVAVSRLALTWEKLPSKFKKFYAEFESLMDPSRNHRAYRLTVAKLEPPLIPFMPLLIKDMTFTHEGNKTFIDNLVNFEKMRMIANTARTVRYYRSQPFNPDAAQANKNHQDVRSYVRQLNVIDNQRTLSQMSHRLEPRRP
Assay: Confirmatory qHTS for agonist of cAMP-regulated guanine nucleotide exchange factor 4 (EPAC2) (AID 1645884);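 also: nucleotide exchange releases bodipy-GDP from Rap1 and this lowers its fluorescence; nearly all actives have a fitted effect of over 65% in size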
Conditions: EPAC2 GEF activity, Rap1B-BODIPY-GDP fluorescence, percent relative to cAMP agonist control; series mostly up to 154 µM

SMILES | outcome
CCOC(=O)Oc1c(OC)cc(C(=O)O[C@@H]2C[C@@H]3CN4CCc5c([nH]c6cc(OC)ccc56)[C@H]4C[C@@H]3[C@H](C(=O)OC)[C@H]2OC)cc1OC | inactive
CC(C)[C@@H](C)/C=C/[C@@H](C)[C@H]1CC[C@H]2/C(=C/C=C3\C[C@@H](O)CC[C@@H]3C)CCC[C@]12C | inactive
COc1ccc(/C=C/C(=O)O)cc1 | inactive
C=CC(C)(O)CC/C=C(\C)CCC=C(C)C (stereo not given) | inactive
C=CC[C@@H]1/C=C(\C)C[C@H](C)C[C@H](OC)[C@H]2O[C@@](O)(C(=O)C(=O)N3CCCC[C@H]3C(=O)O[C@H](/C(C)=C/[C@@H]3CC[C@@H](O)[C@H](OC)C3)[C@H](C)[C@@H](O)CC1=O)[C@H](C)C[C@@H]2OC | inactive
NC(=O)Oc1ccc(Cc2ccccc2)cc1 | inactive
COc1ccc2c(c1)N(C[C@H](C)CN(C)C)c1ccccc1S2 | inactive
CC1CC(OC(=O)C(O)c2ccccc2)CC(C)(C)C1 (stereo not given) | inactive
O=C(NNCS(=O)(=O)O)c1ccncc1 | inactive
CSc1nc2cc(Oc3cccc(Cl)c3Cl)c(Cl)cc2[nH]1 | inactive
COc1cc(NCCCC(C)N)c2ncccc2c1 (stereo not given) | inactive

Target: Rap guanine nucleotide exchange factor 4 (Homo sapiens) (UniProt Q8WZA2)
Assay: Confirmatory qHTS for antagonist of cAMP-regulated guanine nucleotide exchange factor 4 (EPAC2) (AID 1645885); also: nearly all actives have a fitted effect of over 25% in size; also: potency is read from the fitted curve at half-maximal effect
Conditions: EPAC2 Rap1B-BODIPY-GDP exchange fluorescence, biochemical; series mostly up to 114 µM

SMILES | Potency
COc1ccc(/C=C/C(=O)O)cc1 | inactive
C=CC(C)(O)CC/C=C(\C)CCC=C(C)C (stereo not given) | 44.1 µM (active)
NC(=O)Oc1ccc(Cc2ccccc2)cc1 | inactive
COc1ccc2c(c1)N(C[C@H](C)CN(C)C)c1ccccc1S2 | inactive
O=C(NNCS(=O)(=O)O)c1ccncc1 | inactive
COc1cc(NCCCC(C)N)c2ncccc2c1 (stereo not given) | inactive

Test system: not listed separately
Assay: NCATS anti-infectives library activity on HEK293 viability as a counter-qHTS vs the C. elegans viability qHTS (AID 1745854);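 also: HEK293 cells exposed to compounds for 24 hr before the viability read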
Conditions: HEK293 viability counter-screen; series mostly up to 41.8 µM
Outline: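 Counter-screen for cytotoxicity: HEK293, 24 hr, 37C, compounds up to 41.7 uM final (a dilution series, 1:5). Readout CellTiter-Glo luminescence, 10 min RT. Digitonin control, 83.3 uM final.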

SMILES | outcome | activity change, negative = cytotoxicity
Nc1ncnc2c1ncn2[C@H]1CC[C@@H](CO)O1 | inactive | –
CC(C)c1nc(N(C)S(C)(=O)=O)nc(-c2ccc(F)cc2)c1/C=C/C(O)CC(O)CC(=O)O (stereo not given) | inactive | –
CC(=O)N=c1sc(S(N)(=O)=O)nn1C | inactive | –
NCCCC[C@H](N)C(=O)O | – | -19.5% [at 0.334 µM] (inactive)
C=CC[C@@H]1/C=C(\C)C[C@H](C)C[C@H](OC)[C@H]2O[C@@](O)(C(=O)C(=O)N3CCCC[C@H]3C(=O)O[C@H](/C(C)=C/[C@@H]3CC[C@@H](O)[C@H](OC)C3)[C@H](C)[C@@H](O)CC1=O)[C@H](C)C[C@@H]2OC | inactive | –
CCCC(CCC)C(=O)OC1C[C@H]2CC[C@@H](C1)[N+]2(C)C (stereo not given in full) | inactive | –
O=C(Nc1ccc(O)cc1)c1ccccc1O | inactive | –
Cc1c(O)c(=O)ccn1C | inactive | –
CC(=O)N[C@@H]([C@@H](O)[C@H](O)[C@H](O)CO)[C@@H](O)CC(=O)C(=O)O | inactive | –
O=C1c2c(O)cccc2[C@H]([C@@H]2O[C@H](CO)[C@@H](O)[C@H](O)[C@H]2O)c2cc(CO)cc(O)c21 | inactive | –
CCN(CC)C(=S)S | inactive | –
CC(C)=CCC/C(C)=C/C=C/C(C)=C/C=C/C(C)=C/C=C/C=C(C)/C=C/C=C(C)/C=C/C=C(\C)CCC=C(C)C | inactive | –

Test system: not listed separately
Assay: Viability counterscreen for antagonist of constitutive androstane receptor (CAR) against the NCATS DSHEA and TCM libraries (AID 1794837);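 also: compound exposure lasted 24 h before viability reading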
Conditions: CAR reporter cell line viability counterscreen, qHTS; series mostly up to 40 µM
Outline: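 Cell viability, CellTiter-Fluor, Ex/Em 405/540 nm, 1 h at 37C. HepG2-CYP2B6-hCAR, 2,500 cells/well; cpds + CITCO 48 uM final (antagonist mode), 24 h, 37C/5% CO2.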

SMILES | outcome | viability change, negative = cytotoxic
CC/C=C\C/C=C\C/C=C\C/C=C\C/C=C\CCCC(=O)O | inactive | –
CCCCCCCCCCCC(=O)OCC(O)CO (stereo not given) | inactive | –
C=C1CC[C@H](O)C/C1=C\C=C1/CCC[C@]2(C)[C@@H]([C@H](C)CCCC(C)C)CC[C@@H]12 | inactive | –
Oc1cccc(O)c1O | inactive | –
COC1=C(OC)C(=O)C(C/C=C(\C)CC/C=C(\C)CC/C=C(\C)CC/C=C(\C)CC/C=C(\C)CC/C=C(\C)CC/C=C(\C)CC/C=C(\C)CC/C=C(\C)CCC=C(C)C)=C(C)C1=O | inactive | –
CC[C@H](CC[C@@H](C)[C@H]1CC[C@H]2[C@@H]3CC=C4C[C@@H](O)CC[C@]4(C)[C@H]3CC[C@]12C)C(C)C | inactive | –
CCCCC/C=C\C/C=C\C/C=C\CCCCC(=O)O | – | -4.69% [at 5 µM] (inactive)
CC(C)=CCC/C(C)=C/C=C/C(C)=C/C=C/C(C)=C/C=C/C=C(C)/C=C/C=C(C)/C=C/C=C(\C)CCC=C(C)C | inactive | –

Test system: not listed separately
Assay: Viability counterscreen for agonist of constitutive androstane receptor (CAR) against the NCATS DSHEA and TCM libraries (AID 1794838);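 also: HepG2 cells with CYP2B6 reporter and hCAR plus 0.75 µM PK11195 antagonist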
Conditions: HepG2 cell viability counterscreen, CAR agonist assay, co-treated with 0.75 µM CAR antagonist; series mostly up to 40 µM
Outline: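 Viability by CellTiter-Fluor fluorescence, 405/540 nm, after 1 h at 37C. HepG2-CYP2B6-hCAR cells were exposed 24 h to test substances in presence of 0.75 uM PK11195 (final).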

SMILES | outcome | activity change, negative = cytotoxicity
CC/C=C\C/C=C\C/C=C\C/C=C\C/C=C\CCCC(=O)O | inactive | –
CCCCCCCCCCCC(=O)OCC(O)CO (stereo not given) | inactive | –
C=C1CC[C@H](O)C/C1=C\C=C1/CCC[C@]2(C)[C@@H]([C@H](C)CCCC(C)C)CC[C@@H]12 | inactive | –
Oc1cccc(O)c1O | inactive | –
COC1=C(OC)C(=O)C(C/C=C(\C)CC/C=C(\C)CC/C=C(\C)CC/C=C(\C)CC/C=C(\C)CC/C=C(\C)CC/C=C(\C)CC/C=C(\C)CC/C=C(\C)CCC=C(C)C)=C(C)C1=O | inactive | –
CC[C@H](CC[C@@H](C)[C@H]1CC[C@H]2[C@@H]3CC=C4C[C@@H](O)CC[C@]4(C)[C@H]3CC[C@]12C)C(C)C | inactive | –
CCCCC/C=C\C/C=C\C/C=C\CCCCC(=O)O | – | -8.92% [at 5 µM] (inactive)
CC(C)=CCC/C(C)=C/C=C/C(C)=C/C=C/C(C)=C/C=C/C=C(C)/C=C/C=C(C)/C=C/C=C(\C)CCC=C(C)C | inactive | –
